Source: PubChem BioAssay AID1159580 (chemical genetic matrix, 2015)
Out of some 5,500 compounds screened, about 2,000 (36%) were called active. Inconclusive results (about 18%) are left out. Cut-off read from the data, not from the text of the source: active = normalized growth mostly below about 0.91 (no sharp cut-off); inconclusive = no clear call, values can overlap the other calls; inactive = mostly above about 0.92. The list shows a part of the results.

Assay: chemical genetic growth profiling, strain panel (AID 1159580);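 note: tested at 20 µM; growth read once vehicle control cultures reached saturation at 30 °C; 1 = growth at the plate median or of vehicle wells; lower values mean less growth of the strain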
Details: growth OD
[1] = S. cerevisiae deletion strains, locus YAL013W, strain DEP1, stronger effect = lower value

Measured: normalized growth

CCOC(=O)C12CC1/C(=N\O)c1ccccc1O2 (centres undefined)
inactive: [1] 0.998 | S. cerevisiae deletion strains, locus YAL040C, strain CLN3, stronger effect = lower value 1.05 | S. cerevisiae deletion strains, locus YCL061C, strain MRC1 (second series), stronger effect = lower value 0.995 | S. cerevisiae deletion strains, locus YER002W, strain NOP16, stronger effect = lower value 1.02 | S. cerevisiae deletion strains, locus YGR229C, strain SMI1, stronger effect = lower value 0.991 | S. cerevisiae deletion strains, locus YNL153C, strain GIM3, stronger effect = lower value 1.02 | S. cerevisiae deletion strains, locus YNL175C, strain NOP13, stronger effect = lower value 1.02 | S. cerevisiae deletion strains, locus YNL197C, strain WHI3, stronger effect = lower value 1.02 | S. cerevisiae deletion strains, locus YNL224C, strain SQS1, stronger effect = lower value 1 | S. cerevisiae deletion strains, locus YOR083W, strain WHI5 (second series), stronger effect = lower value 1.02

CCOC(=O)C1(O)Oc2cc(OC)cc(OC)c2C(=O)C1c1ccccc1 (centres undefined)
inactive: [1] 0.969 | S. cerevisiae deletion strains, locus YBR229C, strain ROT2, stronger effect = lower value 1.01 | S. cerevisiae deletion strains, locus YCL029C, strain bik1, stronger effect = lower value 0.996 | S. cerevisiae deletion strains, locus YDL035C, strain GPR1, stronger effect = lower value 0.984 | S. cerevisiae deletion strains, locus YDL074C, strain BRE1, stronger effect = lower value 0.947 | S. cerevisiae deletion strains, locus YDL101C, strain DUN1, stronger effect = lower value 1 | S. cerevisiae deletion strains, locus YDL134C, strain PPH21, stronger effect = lower value 0.986 | S. cerevisiae deletion strains, locus YDL185W, strain tfp1, stronger effect = lower value 1 | S. cerevisiae deletion strains, locus YDL192W, strain arf1, stronger effect = lower value 0.982 | S. cerevisiae deletion strains, locus YDR101C, strain arx1, stronger effect = lower value 0.984 | S. cerevisiae deletion strains, locus YDR162C, strain NBP2, stronger effect = lower value 1 | S. cerevisiae deletion strains, locus YDR318W, strain mcm21, stronger effect = lower value 0.979 | S. cerevisiae deletion strains, locus YDR388W, stronger effect = lower value 0.976 | S. cerevisiae deletion strains, locus YDR502C, strain sam2, stronger effect = lower value 0.932 | S. cerevisiae deletion strains, locus YEL061C, strain CIN8, stronger effect = lower value 0.996 | S. cerevisiae deletion strains, locus YER110C, stronger effect = lower value 0.977 | S. cerevisiae deletion strains, locus YER155C, strain BEM2, stronger effect = lower value 0.978 | S. cerevisiae deletion strains, locus YER167W, strain BCK2, stronger effect = lower value 1 | S. cerevisiae deletion strains, locus YGL078C, strain dbp3, stronger effect = lower value 0.993 | S. cerevisiae deletion strains, locus YGL086W, strain mad1, stronger effect = lower value 0.97 | S. cerevisiae deletion strains, locus YGL248W, strain PDE1, stronger effect = lower value 0.99 | S. cerevisiae deletion strains, locus YGR135W, strain pre9, stronger effect = lower value 0.925 | S. cerevisiae deletion strains, locus YGR252W, strain gcn5, stronger effect = lower value 0.815 | S. cerevisiae deletion strains, locus YHR079C, strain IRE1 (second series), stronger effect = lower value 0.974 | S. cerevisiae deletion strains, locus YHR094C, strain hxt1, stronger effect = lower value 0.981 | S. cerevisiae deletion strains, locus YHR129C, strain ARP1, stronger effect = lower value 0.993 | S. cerevisiae deletion strains, locus YHR200W, strain rpn10, stronger effect = lower value 0.959 | S. cerevisiae deletion strains, locus YIL066C, strain RNR3, stronger effect = lower value 1 | S. cerevisiae deletion strains, locus YIL073C, strain SPO22, stronger effect = lower value 0.968 | S. cerevisiae deletion strains, locus YIL125W, strain kgd1, stronger effect = lower value 0.989 | S. cerevisiae deletion strains, locus YIR030C, strain dcg1, stronger effect = lower value 0.983 | S. cerevisiae deletion strains, locus YJL095W, strain BCK1, stronger effect = lower value 0.97 | S. cerevisiae deletion strains, locus YJL134W, strain LCB3, stronger effect = lower value 1 | S. cerevisiae deletion strains, locus YJL168C, strain set2, stronger effect = lower value 0.977 | S. cerevisiae deletion strains, locus YJL187C, strain SWE1 (second series), stronger effect = lower value 0.971 | S. cerevisiae deletion strains, locus YJR043C, strain POL32, stronger effect = lower value 0.967 | S. cerevisiae deletion strains, locus YKL009W, strain mrt4, stronger effect = lower value 0.985 | S. cerevisiae deletion strains, locus YKL068W, stronger effect = lower value 1 | S. cerevisiae deletion strains, locus YKL085W, strain MDH1 (second series), stronger effect = lower value 1.01 | S. cerevisiae deletion strains, locus YKL085W, strain MDH1, stronger effect = lower value 1.01 | S. cerevisiae deletion strains, locus YKR001C, strain vps1, stronger effect = lower value 0.97 | S. cerevisiae deletion strains, locus YLR039C, strain RIC1, stronger effect = lower value 1.03 | S. cerevisiae deletion strains, locus YLR058C, strain SHM2, stronger effect = lower value 1 | S. cerevisiae deletion strains, locus YLR102C, strain apc9, stronger effect = lower value 0.976 | S. cerevisiae deletion strains, locus YLR262C, strain YPT6, stronger effect = lower value 1.03 | S. cerevisiae deletion strains, locus YLR268W, strain sec22, stronger effect = lower value 0.973 | S. cerevisiae deletion strains, locus YLR371W, strain rom2, stronger effect = lower value 0.997 | S. cerevisiae deletion strains, locus YLR418C, strain cdc73, stronger effect = lower value 0.906 | S. cerevisiae deletion strains, locus YML016C, strain PPZ1, stronger effect = lower value 0.998 | S. cerevisiae deletion strains, locus YML032C, strain rad52, stronger effect = lower value 0.97 | S. cerevisiae deletion strains, locus YML124C, strain tub3, stronger effect = lower value 0.977 | S. cerevisiae deletion strains, locus YMR078C, strain ctf18, stronger effect = lower value 0.979 | S. cerevisiae deletion strains, locus YMR223W, strain ubp8, stronger effect = lower value 0.951 | S. cerevisiae deletion strains, locus YMR263W, strain SAP30, stronger effect = lower value 0.987 | S. cerevisiae deletion strains, locus YMR307W, strain GAS1, stronger effect = lower value 0.979 | S. cerevisiae deletion strains, locus YNL067W, strain RPL9B, stronger effect = lower value 0.983 | S. cerevisiae deletion strains, locus YNL233W, strain BNI4, stronger effect = lower value 0.955 | S. cerevisiae deletion strains, locus YNL250W, strain rad50, stronger effect = lower value 0.979 | S. cerevisiae deletion strains, locus YNL271C, strain bni1, stronger effect = lower value 0.999 | S. cerevisiae deletion strains, locus YNL298W, strain CLA4, stronger effect = lower value 1.02 | S. cerevisiae deletion strains, locus YNL307C, strain MCK1, stronger effect = lower value 0.961 | S. cerevisiae deletion strains, locus YNL322C, strain KRE1, stronger effect = lower value 0.991 | S. cerevisiae deletion strains, locus YNR052C, strain pop2, stronger effect = lower value 0.989 | S. cerevisiae deletion strains, locus YOL006C, strain TOP1, stronger effect = lower value 0.893 | S. cerevisiae deletion strains, locus YOL012C, strain htz1 1.08 | S. cerevisiae deletion strains, locus YOL147C, strain pex11, stronger effect = lower value 0.973 | S. cerevisiae deletion strains, locus YOR061W, strain CKA2, stronger effect = lower value 1.01 | S. cerevisiae deletion strains, locus YOR069W, strain VPS5, stronger effect = lower value 0.999 | S. cerevisiae deletion strains, locus YOR136W, strain idh2, stronger effect = lower value 0.981 | S. cerevisiae deletion strains, locus YOR144C, strain elg1, stronger effect = lower value 0.988 | S. cerevisiae deletion strains, locus YOR184W, strain ser1, stronger effect = lower value 0.978 | S. cerevisiae deletion strains, locus YOR316C, strain cot1, stronger effect = lower value 0.98 | S. cerevisiae deletion strains, locus YPR119W, strain clb2, stronger effect = lower value 0.96 | S. cerevisiae deletion strains, locus YPR141C, strain kar3, stronger effect = lower value 0.99 | S. cerevisiae deletion strains, locus YPR163C, strain tif3, stronger effect = lower value 0.984 | S. cerevisiae deletion strains, locus YPR167C, strain met16, stronger effect = lower value 0.961 | S. cerevisiae deletion strains, strain wtn01, stronger effect = lower value 0.973 | S. cerevisiae strains, strain wild type, stronger effect = lower value 0.99
active: S. cerevisiae deletion strains, locus YBR021W, strain FUR4, stronger effect = lower value 0.837
